# Assay results published in PubChem BioAssay (NCI).
# About 83,000 compounds went through this panel and 20% of them were active in at least one assay; those are over-represented in the sample as a whole.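 Cells were grown in 96-well plates and exposed to the test compound at a single concentration for 48 hours; results are reported as percent growth, with values below 10 considered active.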 Calls of active or inactive are those of the source.
# Tested on: MDA-MB-468 breast
# Assay: NCI-60 one-dose screen, 48 h (100 = growth as untreated, 0 = no growth, -100 = all killed)
# Conditions: 10 µM unless noted
row,SMILES,growth
1,CCN(Cc1ccc(CN(CC)C(=O)C(Cl)(Cl)Cl)cc1)C(=O)C(Cl)(Cl)Cl,62.5% (inactive)
2,C[C@@H](C(=O)NCCCC#Cc1cnc(Nc2ccc(C#N)cc2)nc1NC1CC1)N(C)C(=O)/C=C/CN(C)C,39.2% (inactive)
3,O=C1/C(=C/c2cccc(O)c2)COc2ccc(O)cc21,52.8% (inactive)
4,Cc1nc2sc(C(=O)Nc3ccccc3)c(N)c2cc1C(=O)c1ccccc1,9.68% (active)
5,C/C(=C(/c1ccc(Cl)cc1)c1ccc(OCCN2CCCCC2)cc1)c1ccccc1,90.6% (inactive)
